The source of these data is PubChem BioAssay (Tox21).

SMILES strings stand for the structures. Values joined by “and” are separate entries in the source; they are usually repeats but may differ in a detail not shown here. Equal values may be shown once. Results filed as inconclusive are left out. Where a structure was tested more than once in an assay, its records may differ in their call. Active and inactive are the calls of the source. The call rests on the fitted dose curve; in most records, active means well fitted curve in the direction sought with a large enough effect in the repeat runs; inconclusive means weak or mixed curves; inactive means no such curve, though single readings can be large; an effect the other way counts as inactive or inconclusive.

The target in test [1] is Cytochrome P450 2C9 (Homo sapiens) (UniProt P11712). Nature of the test: Cytochrome P450 Family 2 Subfamily C Member 9 (CYP2C9) small molecule antagonists: luciferase reporter qHTS assay (AID 1671198). On activity change, negative = inhibition: series mostly up to about 120 µM. A digest of the protocol:
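CYP2C9 activity was measured with a P450-Glo proluciferin substrate. Enzyme–substrate mix was held with compound for 10 min at room temperature, then NADPH regeneration solution was added for 1 h at 37C. Luciferin product was read as luminescence.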
A general note: In a reporter assay the amount or activity of a reporter protein is the signal.

In test [2] the target is Cytochrome P450 1A2 (Homo sapiens) (UniProt P05177). Nature of the test: Cytochrome P450 Family 1 Subfamily A Member 2 (CYP1A2) small molecule antagonists: luciferase reporter qHTS assay (AID 1671199). On activity change, negative = inhibition: series mostly up to about 120 µM. The essentials: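 Inhibition of CYP1A2 conversion of proluciferin to luciferin, detected by luminescence. Reaction run 1 h at room temperature with NADPH regeneration after brief compound preincubation.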
Cytochrome P450 1A2 (Homo sapiens), sequence (P05177 whole entry, looked up): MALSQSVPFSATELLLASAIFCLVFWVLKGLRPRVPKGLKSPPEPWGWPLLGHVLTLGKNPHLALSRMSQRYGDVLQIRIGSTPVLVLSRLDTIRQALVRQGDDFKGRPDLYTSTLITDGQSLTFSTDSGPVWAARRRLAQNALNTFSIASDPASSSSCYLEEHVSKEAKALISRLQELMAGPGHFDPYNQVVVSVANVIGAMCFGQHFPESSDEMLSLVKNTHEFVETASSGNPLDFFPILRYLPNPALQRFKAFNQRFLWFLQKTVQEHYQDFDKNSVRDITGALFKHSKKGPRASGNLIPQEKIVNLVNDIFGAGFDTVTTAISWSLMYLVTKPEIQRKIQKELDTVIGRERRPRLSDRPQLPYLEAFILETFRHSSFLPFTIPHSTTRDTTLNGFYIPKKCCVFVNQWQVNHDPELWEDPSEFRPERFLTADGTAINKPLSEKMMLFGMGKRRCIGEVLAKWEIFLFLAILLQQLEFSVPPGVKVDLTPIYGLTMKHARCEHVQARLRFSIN

Test [3] concerns the target Voltage-gated inwardly rectifying potassium channel KCNH2 (Homo sapiens) (UniProt Q12809). Nature of the test: Human Ether-a-go-go-Related Gene (hERG) channel small molecule antagonists: fluorescence cell-based qHTS assay (AID 1671200).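 On activity change, negative = inhibition: hERG-expressing U2OS cells given a thallium stimulus after FluxOR II dye loading; series mostly up to about 77 µM.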 The essentials: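 Thallium served as the potassium surrogate; its influx into dye-loaded U2OS cells carrying the channel was measured by fluorescence over 2 min.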
(The hERG channel carries a current that helps repolarise heart muscle cells.)

Test [4] has as its target Cytochrome P450 3A4 (Homo sapiens) (UniProt P08684). Nature of the test: Cytochrome P450 Family 3 Subfamily A Member 4 (CYP3A4) small molecule antagonists: luciferase reporter qHTS assay (AID 1671201). On activity change, negative = inhibition: series mostly up to about 120 µM. The essentials: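 Relative luminescence units after 20 min with luciferin detection reagent served as read-out. Beforehand, CYP3A4 turned over a proluciferin substrate for 1 h at room temperature with NADPH regeneration, following 10 min compound preincubation.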
Further: nearly all actives have a fitted effect of over 50% in size.
On the % scale 0 is the no-effect control and ±100 the full control effect; potency means the concentration at half of the fitted maximal effect.

Voltage-gated inwardly rectifying potassium channel KCNH2 (Homo sapiens), sequence (Q12809 whole entry, looked up): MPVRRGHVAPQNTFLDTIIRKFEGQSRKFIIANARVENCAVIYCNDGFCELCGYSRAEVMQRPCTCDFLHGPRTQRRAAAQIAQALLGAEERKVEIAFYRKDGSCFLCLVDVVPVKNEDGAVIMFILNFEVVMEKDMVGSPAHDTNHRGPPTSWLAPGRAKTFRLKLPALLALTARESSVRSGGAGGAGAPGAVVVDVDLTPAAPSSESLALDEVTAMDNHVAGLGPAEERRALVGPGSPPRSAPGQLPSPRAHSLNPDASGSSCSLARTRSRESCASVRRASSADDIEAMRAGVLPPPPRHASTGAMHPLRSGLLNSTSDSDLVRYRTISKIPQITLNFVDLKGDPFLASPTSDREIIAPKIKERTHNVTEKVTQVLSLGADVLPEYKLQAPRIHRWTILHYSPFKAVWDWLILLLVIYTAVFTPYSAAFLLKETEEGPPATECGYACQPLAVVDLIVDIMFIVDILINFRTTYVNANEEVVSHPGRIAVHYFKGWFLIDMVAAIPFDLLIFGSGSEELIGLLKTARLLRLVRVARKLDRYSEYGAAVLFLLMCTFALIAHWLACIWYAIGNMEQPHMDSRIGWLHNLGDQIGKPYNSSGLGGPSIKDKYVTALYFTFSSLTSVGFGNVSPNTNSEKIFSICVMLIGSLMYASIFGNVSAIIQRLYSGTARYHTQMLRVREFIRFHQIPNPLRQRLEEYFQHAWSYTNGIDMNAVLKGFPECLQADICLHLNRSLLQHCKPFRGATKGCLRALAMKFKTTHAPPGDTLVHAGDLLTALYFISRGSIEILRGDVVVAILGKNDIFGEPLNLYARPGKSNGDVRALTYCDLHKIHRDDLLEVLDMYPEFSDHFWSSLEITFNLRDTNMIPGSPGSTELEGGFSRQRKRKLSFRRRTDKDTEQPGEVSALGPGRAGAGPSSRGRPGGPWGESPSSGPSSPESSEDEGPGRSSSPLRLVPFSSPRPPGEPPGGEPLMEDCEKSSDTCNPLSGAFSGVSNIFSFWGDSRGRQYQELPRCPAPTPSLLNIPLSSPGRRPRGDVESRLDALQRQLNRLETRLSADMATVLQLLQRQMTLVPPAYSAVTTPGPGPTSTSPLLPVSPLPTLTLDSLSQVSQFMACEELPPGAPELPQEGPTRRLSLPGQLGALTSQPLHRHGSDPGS
Cytochrome P450 3A4 (Homo sapiens), sequence (P08684 whole entry, looked up): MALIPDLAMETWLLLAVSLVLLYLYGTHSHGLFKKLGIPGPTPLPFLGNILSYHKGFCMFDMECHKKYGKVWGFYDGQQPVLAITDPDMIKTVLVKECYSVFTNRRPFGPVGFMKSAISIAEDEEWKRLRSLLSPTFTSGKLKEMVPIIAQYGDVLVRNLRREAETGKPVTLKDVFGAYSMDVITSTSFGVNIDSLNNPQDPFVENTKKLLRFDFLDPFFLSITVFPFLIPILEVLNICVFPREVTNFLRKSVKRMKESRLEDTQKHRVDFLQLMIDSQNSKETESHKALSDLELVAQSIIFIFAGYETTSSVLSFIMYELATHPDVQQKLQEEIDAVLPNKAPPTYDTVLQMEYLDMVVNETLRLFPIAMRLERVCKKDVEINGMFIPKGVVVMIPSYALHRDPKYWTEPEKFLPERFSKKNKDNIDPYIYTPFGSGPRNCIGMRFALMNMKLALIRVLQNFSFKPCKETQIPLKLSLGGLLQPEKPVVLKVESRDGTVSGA
Cytochrome P450 2C9 (Homo sapiens), sequence (P11712 whole entry, looked up): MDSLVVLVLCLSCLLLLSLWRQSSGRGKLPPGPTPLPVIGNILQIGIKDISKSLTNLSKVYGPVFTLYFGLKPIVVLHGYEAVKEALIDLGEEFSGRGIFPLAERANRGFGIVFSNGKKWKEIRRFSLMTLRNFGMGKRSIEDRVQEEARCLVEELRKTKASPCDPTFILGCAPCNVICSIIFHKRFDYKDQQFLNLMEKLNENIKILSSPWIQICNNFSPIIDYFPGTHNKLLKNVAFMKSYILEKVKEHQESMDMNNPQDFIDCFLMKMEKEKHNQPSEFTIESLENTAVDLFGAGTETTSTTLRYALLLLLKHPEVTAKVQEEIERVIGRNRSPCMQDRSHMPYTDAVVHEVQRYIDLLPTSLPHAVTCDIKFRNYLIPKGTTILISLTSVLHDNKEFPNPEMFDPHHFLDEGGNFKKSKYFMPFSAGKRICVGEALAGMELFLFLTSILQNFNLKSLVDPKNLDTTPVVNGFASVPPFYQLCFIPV

As for `CC(=O)OC/C=C(\C)CCC=C(C)C`, the Potency result in test [1] was “inactive and 39.9 µM (active)”; in test [4] it was “inactive and 31.7 µM (active)”. Further, the Potency entry in test [2] and in test [3] was “inactive” in each case.
On to `O=C(O)C1=NN(c2ccc(S(=O)(=O)O)cc2)C(=O)C1`, for which the Potency entry in test [1], in test [3] and in test [4] was “inactive” each time. The Potency in test [2] is 35.6 µM (active) and inactive.
For `O=C1C(N(CO)C(=O)NCO)N(CO)C(=O)N1CO` (centres undefined), the Potency result in test [1], in test [2], in test [3] and in test [4] was “inactive” each time.
On to `C=C(C)CC(C)(C)C`, for which the Potency result in test [1], in test [2], in test [3] and in test [4] was “inactive” in each case.
Turning to `c1cnc2c(c1)ccc1cccnc12`, the Potency in test [1] was 8.94 µM (active); in test [2], 10.1 µM (active) and 14.2 µM (active) and 11.2 µM (active). The Potency entry in test [3] and in test [4] was “inactive” each time.
Consider `COc1c(Cl)ccc(Cl)c1C(=O)O`, for which, in test [1], the Potency was 39.9 µM (active). For the same compound, the Potency result in test [2], in test [3] and in test [4] was “inactive” each time.
As to `OC[C@H]1O[C@@H](Oc2ccc(O)cc2)[C@H](O)[C@@H](O)[C@@H]1O`, the Potency result in test [1], in test [2], in test [3] and in test [4] was “inactive” in each case.
For `CCCCCCCCCCCC(=O)N(C)CC(=O)O`, the Potency in test [1] was 38.7 µM (active). Besides, the activity change, negative = inhibition in test [1] was -4.94% [at 10.5 µM] (inactive). Also, the Potency entry in test [2], in test [3] and in test [4] was “inactive” in each case.
For `COC(=O)/C=C\C(=O)OC`, the Potency entry in test [1], in test [2], in test [3] and in test [4] was “inactive” in each case.
As to `COc1ccc(N)c(OC)c1`, the Potency in test [1] was 15.3 µM (active) and 35.6 µM (active); in test [2] it was 39.9 µM (active); in test [4], 3.84 µM (active) and 11.3 µM (active). Further, in test [3], the Potency entry is “inactive”.
For the compound `C1CCCNCC1`, the Potency result in test [1], in test [2], in test [3] and in test [4] was “inactive” throughout.
`O=C1CCCCCCCCCCC1`: the Potency entry in test [1], in test [2], in test [3] and in test [4] was “inactive” throughout.
Turning to `CCCCCCCCCCCCCC(=O)O`, the Potency result in test [1], in test [3] and in test [4] was “inactive” throughout. Moreover, the Potency entry in test [2] is “inactive and 71 µM (active)”.
In the case of `CCCN(CCC)C(=O)SCC`, the Potency result in test [1], in test [2], in test [3] and in test [4] was “inactive” throughout.
For `Nc1cccc(C(F)(F)F)c1`, the Potency result in test [1], in test [2], in test [3] and in test [4] was “inactive” in each case.
Turning to `O=C(O)Cc1c[nH]c2ccccc12`, the Potency in test [1] is 31.7 µM (active) and inactive. In addition, the Potency result in test [2], in test [3] and in test [4] was “inactive” each time.
`CS(=O)(=O)c1ccc(Cl)cc1`: the Potency entry in test [1], in test [2], in test [3] and in test [4] was “inactive” throughout.
Regarding `CCc1cccc(CC)c1N`, the Potency in test [1] was 71 µM (active); in test [2] it was 22.6 µM (active) and 5.64 µM (active). In addition, the Potency entry in test [3] and in test [4] was “inactive” throughout.
`Cc1ccc(C)c(S(=O)(=O)O)c1`: the Potency entry in test [1], in test [2], in test [3] and in test [4] was “inactive” each time.
Take `CC/C=C(\C(=O)N[C@@H]1C(=O)N2C(C(=O)OCOC(=O)C(C)(C)C)=C(COC(N)=O)CS[C@H]12)c1csc(N)n1`: the Potency in test [1] is 12.3 µM (active) and 7.76 µM (active); in test [2], 27.5 µM (active) and inactive. Also, the Potency result in test [3] was “inactive”.
Regarding `Cc1cc(C)cc(O)c1`, the Potency result in test [1], in test [3] and in test [4] was “inactive” each time. In test [2], the Potency was 35.7 µM (active) and 41.1 µM (active).
With `N#CCC(=O)O`, the Potency entry in test [1], in test [2], in test [3] and in test [4] was “inactive” in each case.
In the case of `CC(=O)OCCC(C)C`, the Potency result in test [1], in test [2], in test [3] and in test [4] was “inactive” throughout.
`COc1c2ccoc2cc2oc(=O)ccc12`: the Potency was 2.89 µM (active) and 2.52 µM (active) in test [1]; 364 nM (active) and 283 nM (active) in test [2]; 6.47 µM (active) and 10 µM (active) in test [4]. In test [3], the Potency entry was “inactive”.
With `COc1ccc2cc3[n+](cc2c1OC)CCc1cc2c(cc1-3)OCO2`, the Potency entry in test [1] and in test [3] was “inactive” in each case. In addition, the Potency in test [2] is 25.4 µM (active) and 14.4 µM (active).
In the case of `CCCOCC(C)O` (centres undefined), the Potency entry in test [1], in test [2], in test [3] and in test [4] was “inactive” in each case.
Consider `NC(N)=S`, for which the Potency result in test [1], in test [2], in test [3] and in test [4] was “inactive” each time.
On to `CCCOC(=O)NCCCN(C)C`, for which the Potency in test [1] is 63.3 µM (active) and inactive. Further, the Potency entry in test [2], in test [3] and in test [4] was “inactive” in each case.
Turning to `O=C(NCC1CCCCN1)c1cc(OCC(F)(F)F)ccc1OCC(F)(F)F` (centres undefined), the Potency entry in test [1] and in test [2] was “inactive” throughout. Further, the Potency in test [3] was 15.2 µM (active) and 9.52 µM (active).
For `O=C1O[C@H]([C@H](O)CO)C(O)=C1O`, the Potency result in test [1], in test [2], in test [3] and in test [4] was “inactive” throughout.
In the case of `CCCCCCC(=O)O`, the Potency entry in test [1], in test [2], in test [3] and in test [4] was “inactive” in each case.
Turning to `CC/C(C)=N/O`, the Potency entry in test [1], in test [2], in test [3] and in test [4] was “inactive” in each case.
With `Cc1cc(CC(=O)O)n(C)c1C(=O)c1ccc(Cl)cc1`, the Potency entry in test [1], in test [2], in test [3] and in test [4] was “inactive” each time.
Turning to `CN=C(NC#N)NCCSCc1nc[nH]c1C`, the Potency in test [1] was 19.8 µM (active) and 15.5 µM (active). Moreover, the Potency result in test [2] and in test [3] was “inactive” each time.
As for `O=C1OC(=O)c2c(Cl)c(Cl)c(Cl)c(Cl)c21`, the Potency entry in test [1], in test [2], in test [3] and in test [4] was “inactive” in each case.
Take `COC(=O)OC`: the Potency entry in test [1], in test [2], in test [3] and in test [4] was “inactive” in each case.
With `CC(=O)Nc1ccc(CC(=O)O)cc1`, the Potency result in test [1], in test [2], in test [3] and in test [4] was “inactive” each time.
As for `Cc1ccc(C(C)C)cc1`, the Potency entry in test [1], in test [2], in test [3] and in test [4] was “inactive” each time.
